Assay results as given in PubChem BioAssay.

Molecular target: Tumor necrosis factor receptor superfamily member 10B (Homo sapiens) (UniProt O14763)
Experiment: viability loss of caspase-8 NB7 cells with TRAIL – with/without TRAIL, luminescence panel, confirmation (AID 651596)
Conditions: NB7 neuroblastoma + caspase-8, TRAIL sensitization, NB7 Caspase-8, with TRAIL, mean of runs, at 10 µM, stronger effect = higher value

Chain of Tumor necrosis factor receptor superfamily member 10B (Homo sapiens) (O14763 whole entry, looked up): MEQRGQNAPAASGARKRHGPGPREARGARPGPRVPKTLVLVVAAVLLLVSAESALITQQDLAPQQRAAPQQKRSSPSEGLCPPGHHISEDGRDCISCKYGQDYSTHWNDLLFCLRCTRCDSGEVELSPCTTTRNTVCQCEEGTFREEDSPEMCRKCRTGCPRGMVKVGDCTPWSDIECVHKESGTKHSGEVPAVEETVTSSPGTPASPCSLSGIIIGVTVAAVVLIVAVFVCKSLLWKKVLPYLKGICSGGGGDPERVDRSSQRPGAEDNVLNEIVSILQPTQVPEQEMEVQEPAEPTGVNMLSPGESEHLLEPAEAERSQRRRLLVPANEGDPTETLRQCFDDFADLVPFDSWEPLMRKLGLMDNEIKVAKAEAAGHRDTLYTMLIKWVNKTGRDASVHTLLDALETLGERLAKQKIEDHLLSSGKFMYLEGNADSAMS

| SMILES | activity [%] |
| --- | --- |
| CC1CCC(C(C)C)C(OC(=O)Cn2c(COc3ccccc3)[n+](C)c3ccccc32)C1 (stereo unspecified) | 66.9 |
| CNC(=O)Oc1ccc(-c2cn3cc(Cl)ccc3n2)cc1 | 85.8 |
| CCOC(=O)[C@]12Cc3cc(OC)ccc3[C@H]1N(C1CCCCC1)C(=O)c1ccccc12 | 91.9 |
| CCOC(=O)[C@]12Cc3cc(Cl)ccc3[C@H]1N(CC(=O)OC)C(=O)c1ccccc12 | 40.5 |
| CCOC(=O)[C@]12Cc3cc4ccccc4cc3[C@H]1N(Cc1ccccc1)C(=O)c1ccccc12 | 52.8 |
| NC(=O)c1cn(C2OC(CO)C(O)C2O)c2ncnc(N)c12 (stereo unspecified) | 56.3 |
| Oc1ccc(-[n+]2c(-c3ccccc3)cc(-c3ccccc3)cc2-c2ccccc2)cc1 | 90.3 |
| CCOC(=O)[C@]12Cc3cc4ccccc4cc3[C@H]1N(Cc1ccccc1)C(=O)c1cc(OC)ccc12 | 46.5 |
| CC12CCC(O)CC1CCC1C2CCC2(C)C(C3=CC(=O)OC3)CCC12O (stereo unspecified) | 87.3 |
| CCC(C)C1NC(=O)C(NC(=O)C(CC(C)C)N(C)C(=O)C2CCCN2C(=O)C(C)O)C(C)OC(=O)C(Cc2ccc(OC)cc2)N(C)C(=O)C2CCCN2C(=O)C(CC(C)C)NC(=O)[C@H](C)C(=O)[C@H](C(C)C)OC(=O)CC1O (stereo partly specified) | 96.9 |
| COC(=O)[C@@H]1[C@@H](C(=O)OC)C2(c3ccccc3-c3ccccc32)N(c2ccc(Cl)cc2)N1C#N | 96.8 |
| CCOC(=O)[C@]12Cc3cc(OC)ccc3[C@H]1N(C(C)C)C(=O)c1cc(OC)ccc12 | 28 |
| CC(C)(C)n1cc(C(=O)c2ccc3ccccc3c2O)cn1 | 55.8 |
| O=c1[nH]c2ccccc2n1C1CCN(C(CCc2ccccc2)c2nnnn2Cc2ccccc2)CC1 (stereo unspecified) | 95.3 |
| C[C@@H]1O[C@@H](O[C@@H]2C=C3CC[C@@H]4C(CC[C@]5(C)[C@@H](c6ccc(=O)oc6)CC[C@]45O)[C@@]3(C)CC2)[C@H](O)[C@H](O)[C@H]1O (stereo partly specified) | 82.4 |
| CC1CC(C)CC(C)C(O)C(C#N)=CC=CCC(C2CCCC2C(=O)O)OC(=O)CC(O)C(C)C1 (stereo unspecified) | 94 |
| Cc1ccc(-c2cc(-c3ccccc3)cc(-c3ccccc3)[n+]2-c2ccccc2)cc1 | 96.6 |

| SMILES | activity [%] |
| --- | --- |
| CC(C)CCn1c(=O)c(C(=O)Nc2ccccc2S(N)(=O)=O)c(O)c2ccccc21 | 55.4 |
| O=c1[nH]c2ccccc2n1C1CCN(C(c2cc3ccccc3o2)c2nnnn2Cc2ccccc2)CC1 (stereo unspecified) | 73.2 |
| COc1ccc2nc(-c3ccc(CN4CCC(n5c(=O)[nH]c6ccccc65)CC4)cc3)c(-c3ccccc3)nc2c1 | 39.8 |
| CC(=O)OC[C@]12CCC(C)=C[C@H]1O[C@@H]1[C@H](O)[C@@H](OC(C)=O)[C@@]2(C)[C@]12CO2 | 95.1 |
| CC(C)N(C(=O)CCl)c1ccccc1 | 98 |
| CCCC1(CCC)C(=O)NC(=NCc2ccccc2)NC1=O | 51.6 |
| CNC(=O)Oc1cccc(-c2cn3cc(Cl)ccc3n2)c1 | 86.8 |
| NC(=S)c1cn(C2OC(CO)C(O)C2O)c2ncnc(N)c12 (stereo unspecified) | 59.4 |
| C[C@]12CC[C@H]3C(CCC4(O)CC(O)CC[C@]34C=O)C1=CC[C@H]2c1ccc(=O)oc1 (stereo partly specified) | 70.2 |
| CCOC(=O)[C@]12Cc3cc(C)ccc3[C@H]1N(C(C)C)C(=O)c1ccccc12 | 44.4 |
| Nc1ncnc2c1ccn2[C@@H]1O[C@H](CO)[C@@H](O)[C@H]1O | 97.7 |
| CCCCCCCCCCCCCCCC[N+](C)(C)C | 96.8 |
| CCOC(=O)[C@]12Cc3cc(OC)ccc3[C@H]1N(C1CCCCC1)C(=O)c1cc(OC)ccc12 | 57.6 |
| CC12CCC(O)CC1CCC1C2CCC2(C)C(C3=CC(=O)OC3)C(O)CC12O (stereo unspecified) | 80.4 |
| Cc1ccccc1-[n+]1c(-c2ccccc2)cc(-c2ccccc2)cc1-c1ccccc1 | 75.7 |
| CCOC(=O)[C@]12Cc3c(cc(OC)c(OC)c3OC)[C@H]1N(C1CCCCC1)C(=O)c1ccccc12 | 95.8 |

Test system: not listed separately
Experiment: as above
Conditions: NB7 neuroblastoma + caspase-8, without TRAIL, NB7 Caspase-8, without TRAIL, mean of runs, at 10 µM

| SMILES | activity [%] |
| --- | --- |
| CC1CCC(C(C)C)C(OC(=O)Cn2c(COc3ccccc3)[n+](C)c3ccccc32)C1 (stereo unspecified) | 57.7 |
| CNC(=O)Oc1ccc(-c2cn3cc(Cl)ccc3n2)cc1 | 84.1 |
| CCOC(=O)[C@]12Cc3cc(OC)ccc3[C@H]1N(C1CCCCC1)C(=O)c1ccccc12 | 94.1 |
| CCOC(=O)[C@]12Cc3cc(Cl)ccc3[C@H]1N(CC(=O)OC)C(=O)c1ccccc12 | 64 |
| CCOC(=O)[C@]12Cc3cc4ccccc4cc3[C@H]1N(Cc1ccccc1)C(=O)c1ccccc12 | 54.6 |
| NC(=O)c1cn(C2OC(CO)C(O)C2O)c2ncnc(N)c12 (stereo unspecified) | 81.3 |
| Oc1ccc(-[n+]2c(-c3ccccc3)cc(-c3ccccc3)cc2-c2ccccc2)cc1 | 59.6 |
| CCOC(=O)[C@]12Cc3cc4ccccc4cc3[C@H]1N(Cc1ccccc1)C(=O)c1cc(OC)ccc12 | 53.2 |
| CC12CCC(O)CC1CCC1C2CCC2(C)C(C3=CC(=O)OC3)CCC12O (stereo unspecified) | 91.6 |
| CCC(C)C1NC(=O)C(NC(=O)C(CC(C)C)N(C)C(=O)C2CCCN2C(=O)C(C)O)C(C)OC(=O)C(Cc2ccc(OC)cc2)N(C)C(=O)C2CCCN2C(=O)C(CC(C)C)NC(=O)[C@H](C)C(=O)[C@H](C(C)C)OC(=O)CC1O (stereo partly specified) | 98.2 |
| COC(=O)[C@@H]1[C@@H](C(=O)OC)C2(c3ccccc3-c3ccccc32)N(c2ccc(Cl)cc2)N1C#N | 99.2 |
| CCOC(=O)[C@]12Cc3cc(OC)ccc3[C@H]1N(C(C)C)C(=O)c1cc(OC)ccc12 | 45 |
| CC(C)(C)n1cc(C(=O)c2ccc3ccccc3c2O)cn1 | 51 |
| O=c1[nH]c2ccccc2n1C1CCN(C(CCc2ccccc2)c2nnnn2Cc2ccccc2)CC1 (stereo unspecified) | 92.7 |
| C[C@@H]1O[C@@H](O[C@@H]2C=C3CC[C@@H]4C(CC[C@]5(C)[C@@H](c6ccc(=O)oc6)CC[C@]45O)[C@@]3(C)CC2)[C@H](O)[C@H](O)[C@H]1O (stereo partly specified) | 91.5 |
| CC1CC(C)CC(C)C(O)C(C#N)=CC=CCC(C2CCCC2C(=O)O)OC(=O)CC(O)C(C)C1 (stereo unspecified) | 98.7 |
| Cc1ccc(-c2cc(-c3ccccc3)cc(-c3ccccc3)[n+]2-c2ccccc2)cc1 | 87.8 |

| SMILES | activity [%] |
| --- | --- |
| CC(C)CCn1c(=O)c(C(=O)Nc2ccccc2S(N)(=O)=O)c(O)c2ccccc21 | 45.3 |
| O=c1[nH]c2ccccc2n1C1CCN(C(c2cc3ccccc3o2)c2nnnn2Cc2ccccc2)CC1 (stereo unspecified) | 75.7 |
| COc1ccc2nc(-c3ccc(CN4CCC(n5c(=O)[nH]c6ccccc65)CC4)cc3)c(-c3ccccc3)nc2c1 | 24.9 |
| CC(=O)OC[C@]12CCC(C)=C[C@H]1O[C@@H]1[C@H](O)[C@@H](OC(C)=O)[C@@]2(C)[C@]12CO2 | 97.4 |
| CC(C)N(C(=O)CCl)c1ccccc1 | 98.3 |
| CCCC1(CCC)C(=O)NC(=NCc2ccccc2)NC1=O | 20.8 |
| CNC(=O)Oc1cccc(-c2cn3cc(Cl)ccc3n2)c1 | 83 |
| NC(=S)c1cn(C2OC(CO)C(O)C2O)c2ncnc(N)c12 (stereo unspecified) | 91.2 |
| C[C@]12CC[C@H]3C(CCC4(O)CC(O)CC[C@]34C=O)C1=CC[C@H]2c1ccc(=O)oc1 (stereo partly specified) | 55.2 |
| CCOC(=O)[C@]12Cc3cc(C)ccc3[C@H]1N(C(C)C)C(=O)c1ccccc12 | 63.6 |
| Nc1ncnc2c1ccn2[C@@H]1O[C@H](CO)[C@@H](O)[C@H]1O | 97.9 |
| CCCCCCCCCCCCCCCC[N+](C)(C)C | 96.8 |
| CCOC(=O)[C@]12Cc3cc(OC)ccc3[C@H]1N(C1CCCCC1)C(=O)c1cc(OC)ccc12 | 75.7 |
| CC12CCC(O)CC1CCC1C2CCC2(C)C(C3=CC(=O)OC3)C(O)CC12O (stereo unspecified) | 53.5 |
| Cc1ccccc1-[n+]1c(-c2ccccc2)cc(-c2ccccc2)cc1-c1ccccc1 | 64.1 |
| CCOC(=O)[C@]12Cc3c(cc(OC)c(OC)c3OC)[C@H]1N(C1CCCCC1)C(=O)c1ccccc12 | 98 |
